Assay results from PubChem BioAssay (NCATS).
Several values for one entry are separate records, joined by “and”; a condition that tells them apart may be missing. Identical values can stand only once. Results filed as inconclusive are left out. Activity calls are given as the source filed them. The call rests on the fitted dose curve; in most records, active means well fitted cell-killing curve with a large enough effect; inconclusive means small, poorly fitted or top-dose-only effect, or effect the other way; inactive means no such curve, though single readings can be large or run the other way.

assay: Viability qHTS for spleen associated tyrosine kinase inhibitor (SYKi) naive MV4-11 cells (AID 1963823); conditions: MV4-11 AML viability, CellTiter-Glo luminescence, 72 h; series mostly up to 45 µM; viability (% of control): at the top concentration; further: nearly all actives have a fitted effect of over 40% in size
In short: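 CellTiter-Glo luminescence, 10 min room-temperature incubation, gave viability. Cells: naive MV4-11 (500/well), treated 72 hr at 37 C, 5% CO2.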
Potency means the concentration at half of the fitted maximal effect.

Structure (SMILES) | viability (% of control) | Potency
Cc1c(C(=O)NCCO)[n+](=O)c2ccccc2n1[O-] | 82.8% (inactive) | –
CC[N+](CC)(CC)CCOC(=O)C(C1CCCC1)C1CCCC1 | – | 18.8 µM (active)
NC(=O)NS(=O)(=O)c1ccc(Cl)cc1 | 82.9% (inactive) | –
FC(F)(F)C(Cl)Br (stereo not given) | 101% (inactive) | –
CN1[C@@H]2CC[C@H]1CC(OC(=O)C(O)c1ccccc1)C2 (stereo not given in full) | 101% (inactive) | –
C=C(CC)C(=O)c1ccc(OCC(=O)O)c(Cl)c1Cl | – | 13.3 µM (active)
Cc1ncc(COP(=O)(O)O)c(C=O)c1O | 68.1% (inactive) | –
CC(C)(C)c1cc(C=O)cc(C(C)(C)C)c1O | 78.9% (inactive) | –
CC(=O)Nc1ccn(C2COC(COC(=O)c3ccccc3)O2)c(=O)n1 (stereo not given) | – | 2.31 µM (active)
CC(=O)N(CC(O)CO)c1c(I)c(C(=O)NCCO)c(I)c(C(=O)NCC(O)CO)c1I (stereo not given) | 66.7% (inactive) | –
C=CCc1ccc(O)c(OC)c1 | 91.5% (inactive) | –
CC1(C)OC[C@@H]2O[C@@]3(C(=O)O)OC(C)(C)O[C@H]3[C@@H]2O1 | 68.8% (inactive) | –
O=C(O)CCCCCCCC(=O)O | 65% (inactive) | –
CCOC(=O)c1ccccc1O | 74.2% (inactive) | –
NC(Cc1ccc(Cl)cc1)C(=O)O (stereo not given) | 87.6% [at 0.588 µM] (inactive) | –
CCCCCCCCCCCCCCCCO | 103% (inactive) | –
CCCCS(=O)(=O)N[C@@H](Cc1ccc(OCCCCC2CCNCC2)cc1)C(=O)O | – | inactive
O=c1[nH]c(=O)n([C@H]2C[C@H](O)[C@@H](CO)O2)cc1C(F)(F)F | – | 2.11 µM (active) and 1.66 µM (active)
NC(=O)NS(=O)(=O)c1ccc(N)cc1 | 49.9% (inactive) | –
C[N+](C)(C)CCOC(N)=O | 102% (inactive) | –

Structure (SMILES) | viability (% of control) | Potency
C[C@H](O)C(=O)Nc1c(I)c(C(=O)NC(CO)CO)c(I)c(C(=O)NC(CO)CO)c1I | 86.6% (inactive) | –
O=C(O)Cc1csc(-c2ccc(Cl)cc2)n1 | 80.2% (inactive) | –
O=C(Cn1ccnc1[N+](=O)[O-])NCCO | 100% (inactive) | –
COCC(=O)Nc1c(I)c(C(=O)NCC(O)CO)c(I)c(C(=O)N(C)CC(O)CO)c1I (stereo not given) | – | 0.0009 µM (active)
Cc1c(F)c(N2CCNC(C)C2)cc2c1c(=O)c(C(=O)O)cn2C1CC1 (stereo not given) | 46.8% (inactive) | –
Cc1scc2c1N(C(=O)CN1CCN(C)CC1)c1ccccc1NC2=O | 86.1% (inactive) | –
CC(=O)OCC(=O)Nc1cc(C#N)cc(NC(=O)COC(C)=O)c1Cl | 65.1% (inactive) | –
C[C@]12CCC(=O)C=C1CC[C@@H]1[C@@H]2[C@@H](O)C[C@@]2(C)[C@H]1CC[C@]2(O)C(=O)CO | – | inactive
CC(C)(C)c1ccc(C(O)CCCN2CCC(C(O)(c3ccccc3)c3ccccc3)CC2)cc1 (stereo not given) | – | 21.1 µM (active)
CCn1c(=O)c(-c2ccc(-c3cncs3)cc2Cl)cc2cnc(Nc3ccc(N4CCN(C)CC4)cc3)nc21 | – | 0.291 µM (active)
Cc1c(C)c2c(c(C)c1OC(=O)c1cccnc1)CC[C@@](C)(CCC[C@H](C)CCC[C@H](C)CCCC(C)C)O2 | 98.6% (inactive) | –
CCCCCCCCCCC(CO)CCCCCCCC (stereo not given) | 71.6% (inactive) | –
Cc1cc(C(C)(C)C)c(O)c(C(C)(C)C)c1 | 105% (inactive) | –
CNCCC(Oc1ccccc1OC)c1ccccc1 (stereo not given) | 79% (inactive) | –
O=C(O)c1ccccc1O | 93.2% (inactive) | –
CC(=O)OCC(COC(C)=O)OC(C)=O | 95.8% (inactive) | –
COc1cc(NS(=O)(=O)c2ccc(N)cc2)ncn1 | 91.2% (inactive) | –
COc1ccccc1O | 87.6% [at 91.9 µM] (inactive) | –
CN1[C@@H]2CC[C@H]1CC(OC(=O)c1c[nH]c3ccccc13)C2 (stereo not given in full) | – | inactive
CC1(C)Oc2ccc(C#N)cc2[C@@H](N2CCCC2=O)[C@@H]1O | 94.7% (inactive) | –

assay: Viability qHTS for spleen associated tyrosine kinase inhibitor (SYKi) drug resistant MV4-11 cells (AID 1963824); conditions: SYKi-resistant MV4-11 viability, CellTiter-Glo, 72 h; series mostly up to 45 µM; viability, % of control: at the top concentration; further: nearly all actives have a fitted effect of over 35% in size
In short: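 SYK-inhibitor-resistant MV4-11 AML cells were seeded at 500 per well onto compound and cultured 72 hours (37 °C, 5% CO2). CellTiter-Glo was then added, and after 10 min at room temperature, luminescence gave viability.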

Structure (SMILES) | viability, % of control | Potency
Cc1c(C(=O)NCCO)[n+](=O)c2ccccc2n1[O-] | 87% (inactive) | –
CC[N+](CC)(CC)CCOC(=O)C(C1CCCC1)C1CCCC1 | – | 11.9 µM (active)
NC(=O)NS(=O)(=O)c1ccc(Cl)cc1 | 70.5% (inactive) | –
FC(F)(F)C(Cl)Br (stereo not given) | 111% (inactive) | –
CN1[C@@H]2CC[C@H]1CC(OC(=O)C(O)c1ccccc1)C2 (stereo not given in full) | 115% (inactive) | –
C=C(CC)C(=O)c1ccc(OCC(=O)O)c(Cl)c1Cl | – | 15 µM (active)
Cc1ncc(COP(=O)(O)O)c(C=O)c1O | 72.1% (inactive) | –
CC(C)(C)c1cc(C=O)cc(C(C)(C)C)c1O | 81.4% (inactive) | –
CC(=O)Nc1ccn(C2COC(COC(=O)c3ccccc3)O2)c(=O)n1 (stereo not given) | – | 1.64 µM (active)
CC(=O)N(CC(O)CO)c1c(I)c(C(=O)NCCO)c(I)c(C(=O)NCC(O)CO)c1I (stereo not given) | 74% (inactive) | –
C=CCc1ccc(O)c(OC)c1 | 94.8% (inactive) | –
CC1(C)OC[C@@H]2O[C@@]3(C(=O)O)OC(C)(C)O[C@H]3[C@@H]2O1 | 92.2% (inactive) | –
O=C(O)CCCCCCCC(=O)O | 87% (inactive) | –
CCOC(=O)c1ccccc1O | 95.9% (inactive) | –
NC(Cc1ccc(Cl)cc1)C(=O)O (stereo not given) | 93.1% [at 0.588 µM] (inactive) | –
CCCCCCCCCCCCCCCCO | 89.7% (inactive) | –
CCCCS(=O)(=O)N[C@@H](Cc1ccc(OCCCCC2CCNCC2)cc1)C(=O)O | – | inactive
O=c1[nH]c(=O)n([C@H]2C[C@H](O)[C@@H](CO)O2)cc1C(F)(F)F | – | 2.11 µM (active) and 2.35 µM (active)
NC(=O)NS(=O)(=O)c1ccc(N)cc1 | 67.5% (inactive) | –
C[N+](C)(C)CCOC(N)=O | 82.7% (inactive) | –

Structure (SMILES) | viability, % of control | Potency
C[C@H](O)C(=O)Nc1c(I)c(C(=O)NC(CO)CO)c(I)c(C(=O)NC(CO)CO)c1I | 90.8% (inactive) | –
O=C(O)Cc1csc(-c2ccc(Cl)cc2)n1 | 86.1% (inactive) | –
O=C(Cn1ccnc1[N+](=O)[O-])NCCO | 104% (inactive) | –
COCC(=O)Nc1c(I)c(C(=O)NCC(O)CO)c(I)c(C(=O)N(C)CC(O)CO)c1I (stereo not given) | 90% (inactive) | –
Cc1c(F)c(N2CCNC(C)C2)cc2c1c(=O)c(C(=O)O)cn2C1CC1 (stereo not given) | 58.2% (inactive) | –
Cc1scc2c1N(C(=O)CN1CCN(C)CC1)c1ccccc1NC2=O | 90.6% (inactive) | –
CC(=O)OCC(=O)Nc1cc(C#N)cc(NC(=O)COC(C)=O)c1Cl | 88.1% (inactive) | –
C[C@]12CCC(=O)C=C1CC[C@@H]1[C@@H]2[C@@H](O)C[C@@]2(C)[C@H]1CC[C@]2(O)C(=O)CO | – | inactive
CC(C)(C)c1ccc(C(O)CCCN2CCC(C(O)(c3ccccc3)c3ccccc3)CC2)cc1 (stereo not given) | – | 11.9 µM (active)
CCn1c(=O)c(-c2ccc(-c3cncs3)cc2Cl)cc2cnc(Nc3ccc(N4CCN(C)CC4)cc3)nc21 | – | 0.461 µM (active)
Cc1c(C)c2c(c(C)c1OC(=O)c1cccnc1)CC[C@@](C)(CCC[C@H](C)CCC[C@H](C)CCCC(C)C)O2 | 102% (inactive) | –
CCCCCCCCCCC(CO)CCCCCCCC (stereo not given) | 80.2% (inactive) | –
Cc1cc(C(C)(C)C)c(O)c(C(C)(C)C)c1 | 85.3% (inactive) | –
CNCCC(Oc1ccccc1OC)c1ccccc1 (stereo not given) | 76.1% (inactive) | –
O=C(O)c1ccccc1O | 82% (inactive) | –
CC(=O)OCC(COC(C)=O)OC(C)=O | 98.7% (inactive) | –
COc1cc(NS(=O)(=O)c2ccc(N)cc2)ncn1 | 101% (inactive) | –
COc1ccccc1O | 77.9% [at 91.9 µM] (inactive) | –
CN1[C@@H]2CC[C@H]1CC(OC(=O)c1c[nH]c3ccccc13)C2 (stereo not given in full) | – | inactive
CC1(C)Oc2ccc(C#N)cc2[C@@H](N2CCCC2=O)[C@@H]1O | 91.8% (inactive) | –
